Data on 38 compounds can be found in PubChem BioAssay AID588683 (Broad Institute, 2011).

Potency and affinity values are given separately. Values without a mark were called inactive. The rule behind the calls is not given here.

Chain of Kelch-like ECH-associated protein 1 (Homo sapiens) + Nuclear factor erythroid 2-related factor 2 (Homo sapiens) (Q14145 whole entry, looked up, the tested form may be a part): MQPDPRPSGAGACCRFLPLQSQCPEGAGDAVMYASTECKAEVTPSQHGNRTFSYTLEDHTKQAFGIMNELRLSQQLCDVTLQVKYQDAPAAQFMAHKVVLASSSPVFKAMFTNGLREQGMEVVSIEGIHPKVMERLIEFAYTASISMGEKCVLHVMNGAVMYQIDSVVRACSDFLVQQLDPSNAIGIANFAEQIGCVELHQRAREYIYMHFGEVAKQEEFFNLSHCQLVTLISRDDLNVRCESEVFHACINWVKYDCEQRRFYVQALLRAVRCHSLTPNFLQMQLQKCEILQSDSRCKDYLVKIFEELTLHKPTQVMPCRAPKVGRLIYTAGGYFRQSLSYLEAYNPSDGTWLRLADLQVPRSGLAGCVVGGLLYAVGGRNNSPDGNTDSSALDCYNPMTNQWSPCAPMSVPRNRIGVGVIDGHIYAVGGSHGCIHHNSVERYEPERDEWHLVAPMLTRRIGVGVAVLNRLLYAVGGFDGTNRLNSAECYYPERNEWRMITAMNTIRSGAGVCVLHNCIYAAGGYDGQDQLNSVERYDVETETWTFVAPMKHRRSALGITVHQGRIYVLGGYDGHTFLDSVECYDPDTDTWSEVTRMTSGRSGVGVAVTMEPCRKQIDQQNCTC
Chain of Kelch-like ECH-associated protein 1 (Homo sapiens) + Nuclear factor erythroid 2-related factor 2 (Homo sapiens) (Q16236 whole entry, looked up, the tested form may be a part): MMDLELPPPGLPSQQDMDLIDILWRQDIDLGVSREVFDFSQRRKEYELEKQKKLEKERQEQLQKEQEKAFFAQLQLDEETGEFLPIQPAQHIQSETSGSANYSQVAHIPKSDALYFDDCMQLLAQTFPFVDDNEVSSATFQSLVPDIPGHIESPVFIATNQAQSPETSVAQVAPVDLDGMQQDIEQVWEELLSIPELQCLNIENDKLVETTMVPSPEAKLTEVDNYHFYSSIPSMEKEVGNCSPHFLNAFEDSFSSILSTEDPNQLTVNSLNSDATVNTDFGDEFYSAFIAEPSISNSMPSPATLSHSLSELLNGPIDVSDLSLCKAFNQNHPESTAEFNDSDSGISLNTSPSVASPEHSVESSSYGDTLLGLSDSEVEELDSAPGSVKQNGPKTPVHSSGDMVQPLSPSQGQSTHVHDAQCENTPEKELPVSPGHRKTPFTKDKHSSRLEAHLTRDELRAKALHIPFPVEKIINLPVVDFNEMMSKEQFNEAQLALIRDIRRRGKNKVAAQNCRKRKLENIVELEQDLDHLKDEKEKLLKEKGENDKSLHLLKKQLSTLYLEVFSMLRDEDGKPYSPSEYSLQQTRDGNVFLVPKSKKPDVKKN

The experiment addresses Kelch-like ECH-associated protein 1 (Homo sapiens) + Nuclear factor erythroid 2-related factor 2 (Homo sapiens) (UniProt Q14145+Q16236). The experiment in a line: Keap1-Nrf2 protein-protein interaction inhibitors, dose response, biochemical, fluorescence polarization, cherry-picked samples (AID 588683).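 Note: Kelch domain of Keap1 binding a fluorescein-labelled 9mer Nrf2 peptide; more negative means stronger inhibition of peptide binding.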 As to conditions: Keap1/Nrf2 peptide fluorescence polarization, plate reader; series mostly up to 26 µM; activity change, negative = inhibition: at the top concentration. For orientation: Polarisation of emitted light reports the rotation of a fluorescent probe.
On to `O=C(CSc1nc2ccccc2c(=O)n1CCCN1CCOCC1)Nc1ccccc1OC(F)F`, for which the “activity change, negative = inhibition” value was -1.34%.

For the compound `C=CCOc1ccc(C=NNc2ccc(S(=O)(=O)Nc3ccccc3C(=O)O)cc2[N+](=O)[O-])cc1OC`, the “activity change, negative = inhibition” value is -0.849%. For `CCCc1nc2oc3cc(OC)ccc3c(=O)c2c(=O)n1Cc1ccco1`, the “activity change, negative = inhibition” value was -1.14%. For `CS(=O)(=O)N1CCCC(C(=O)Nc2ccc(F)c(F)c2)C1` (stereo not drawn) the value was 2.9%; for `CCCC1OC23CCCCC2C(C#N)(C#N)C1(C#N)C(=N)O3` (stereo not drawn), -1.32%; for `N=c1c(C(=O)NCc2ccc(F)cc2)cc2c(=O)n3ccccc3nc2n1Cc1cccnc1`, -11.4%. For `CC(=O)N1CCN(S(=O)(=O)c2cccc(C(=O)NNC(=O)c3ccc(Br)cc3)c2)CC1` the value was -2.07%.

`CCN1CCN(S(=O)(=O)c2ccc(Cl)c(C(=O)NC3CCC(C)CC3)c2)CC1` (stereo not drawn): the “activity change, negative = inhibition” value is 4.11%. The figure for `O=C(CCCCl)NC(=S)Nc1ccc(N2CCOCC2)cc1` is -3.9%. Turning to `COc1cc(NC(=O)CSc2nc3cc(C)ccc3cc2C)c(C(=O)O)cc1OC`, the “activity change, negative = inhibition” value is -2.64%. On to `O=[N+]([O-])c1ccc(S(=O)(=O)c2ccccc2)nc1`, for which the “activity change, negative = inhibition” value is -12.1%.

With `Cc1ccc(C)c(N2CCN(C(=O)c3cc4ccccn4n3)CC2)c1`, the “activity change, negative = inhibition” value is -1.58%. Regarding `Clc1ccc(C2=CC(c3ccco3)n3ncnc3N2)cc1` (stereo not drawn), the “activity change, negative = inhibition” value was -20.5%. For `CNC(=S)Nc1cccc(C(=O)OC)c1` the value was 1.38%; for `COc1ccc(/C=N/N=C2/CC(C)(C)Cc3n[nH]c(=O)cc32)cc1`, -23.3%; for `Cc1cc(NC(=O)CSc2nnc(-c3ccncc3)n2C)n(-c2ccccc2)n1`, -2.6%. The figure for `CC(C)NC(=O)N(C)C[C@H]1Oc2ccc(NS(=O)(=O)c3cn(C)cn3)cc2C(=O)N([C@H](C)CO)C[C@@H]1C` is -2.06%. In the case of `CC1(C)CC(=O)C(N=Nc2c(F)cccc2F)=C(O)C1`, the “activity change, negative = inhibition” value was 1.16%.

For `O=C(NNS(=O)(=O)c1ccc(F)cc1)c1ccc(O)cc1`, the “activity change, negative = inhibition” value is -13.2%. On to `O=c1[nH]c2cc(C(F)(F)F)ccc2n1-c1cc(C(F)(F)F)ccc1O`, for which the “activity change, negative = inhibition” value is -8.84%.

For `CC(C)(C)c1cc[n+](-c2[nH]c(=O)sc2/C=N/NC([S-])=Nc2ccccc2)cc1`, the “activity change, negative = inhibition” value is -18.6%. For `CCc1cc[n+](-c2nc([O-])sc2C=O)cc1` the value was -13.4%. Consider `COc1ccc(C2N3CC4(C)CN2CC(C)(C3)C4O)cc1` (stereo not drawn), for which the “activity change, negative = inhibition” value is -6.86%. The figure for `CN1/C(=C\C=C(/C#N)C(=O)Nc2ccc(Cl)cc2)C(C)(C)c2ccccc21` is 19.3%; for `Cc1nnsc1C(=O)N1CCN(c2ccc(F)cc2)CC1` it is -13.3%; for `COCCCn1c(=NC(=O)c2ccccc2)c(C#N)cc2c(=O)n3cccc(C)c3nc21` it is 2.49%. In the case of `COc1ccccc1NC(=O)C(C)OC(=O)C1COc2ccccc2O1` (stereo not drawn), the “activity change, negative = inhibition” value is -9.11%. The figure for `O=C1/C(=C/C=C/c2ccco2)SC(=S)N1NS(=O)(=O)c1ccccc1` is -4.92%; for `Cc1ccc2oc(=O)c3cnn(CC(=O)NCCC(C)C)c3c2c1` it is -7.73%; for `COC(=O)N/N=C/c1cn(Cc2ccccc2Cl)c2ccccc12` it is -4.96%. Consider `COc1ccc(OC)c(C(=O)c2coc3ccc(O)c(CN(C)C)c23)c1`, for which the “activity change, negative = inhibition” value was -6.21%. The figure for `Cc1ccc(C2=CC(c3cccs3)n3nnnc3N2)cc1` (stereo not drawn) is 2.17%; for `Cc1ccc(O)c(C(=O)c2cnc3c(c2)c(C)nn3-c2ccccc2)c1` it is -0.847%. For `CCN(CC)c1ccc(C2Nc3cccc4cccc(c34)N2)cc1` the value was 10.9%; for `O=C1CCn2c1c(O)c1ccccc1c2=O`, -4.71%. For `CC(=O)Nc1c(N)c2ccccc2oc1=O` the value was -4.6%; for `CCCCCSc1nnc2c(n1)OC(C)N(C(C)=O)c1ccccc1-2` (stereo not drawn), 0.854%. In the case of `OC(CCN1CCC2(CC1)OCCO2)C(F)(F)F` (stereo not drawn), the “activity change, negative = inhibition” value is -14%.
